The values below come from PubChem BioAssay.

Experiment [1] is described as follows: A549 cell viability effects, profiling panel, calcein-AM fluorescence, 48 h, basal (AID 1162). Particulars: higher = more signal.
A short description of experiment [2]: adipocyte viability effects, profiling panel, cell-based, 3T3-L1 adipocytes, calcein-AM fluorescence, 48 h, basal (AID 1163). Particulars: 3T3-L1 adipocytes viability, higher = more signal.
Experiment [3] can be described thus: HepG2 cell viability effects, profiling panel, calcein-AM fluorescence, 48 h, basal (AID 1164). Particulars: higher = more signal.
Experiment [4] can be described thus: MM1S cell viability effects, profiling panel, calcein-AM fluorescence, 48 h, basal (AID 1165).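 Also: viability of MM1S multiple myeloma cells under basal unstimulated conditions.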 Particulars: higher = more signal.
A short description of experiment [5]: basal RPMI8226 viability, no added stimulus, profiling panel, cell-based, calcein-AM fluorescence, 48 h, PK04 Diversity Set (AID 1166).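 Also: cells grown under basal conditions without added stimulus.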 The settings on record: RPMI8226 myeloma viability, higher = more signal.
Experiment [6] in a line: basal HepG2 mitochondrial membrane potential changes, profiling panel, cell-based, JC-1 fluorescence, 24 h, 100 nL compound (AID 1167). The settings on record: higher = more signal.
Experiment [7] in a line: basal 3T3-L1 adipocyte mitochondrial potential changes, profiling panel, cell-based, JC-1 fluorescence, 3T3-L1 adipocytes, 24 h, 100 nL compound (AID 1168). The settings on record: JC-1 mitochondrial fluorescence, higher = more signal, called active from +8 up or from −8 down.
A short description of experiment [8]: basal RPMI8226 mitochondrial membrane potential changes, profiling panel, cell-based, JC-1 fluorescence, 24 h, 100 nL compound (AID 1169). The settings on record: RPMI8226 myeloma, JC-1 mitochondrial potential fluorescence, higher = more signal.
The nature of experiment [9]: basal MM1S mitochondrial membrane potential changes, profiling panel, cell-based, JC-1 fluorescence, 24 h, 100 nL compound (AID 1170). The settings on record: higher = more signal.
Experiment [10] is described as follows: A549 lung cancer cell viability effects, profiling panel, resazurin fluorescence, 24 h, PK04 Diversity Set (AID 1171). The settings on record: higher = more signal, called active from +8 up or from −8 down.

Activity calls are given as the source filed them.
Also: test concentration not given here.

Take `CC(C)N1C(=O)C[C@@](C(=O)NC2CC2)(c2ccc([N+](=O)[O-])cc2)[C@H]1c1ccc(CO)cc1`: the z-score was 0.219 in experiment [1]; 1.98 in [2]; 1.03 in experiment [3]; 0.941 in [4]; -1.73 in experiment [5]; 0.347 in [6]. In addition, the z-score in [7] was -0.0995 (inactive); in experiment [8], -0.416; in [9], 0.059; in [10], -0.0786 (inactive).
Take `O=C1[C@H]2C=C(I)[C@H](C[C@@H]2OCCOCCO)[C@@]12CO2`: the z-score in experiment [1] was -0.461; in experiment [2] it was -1.03; in experiment [3] it was -0.773; in experiment [4] it was -0.582; in [5] it was -0.537; in experiment [6], -1.77. For the same compound, the z-score in experiment [7] was -0.473 (inactive); in [8], -0.196; in experiment [9] it was -0.807; in experiment [10] it was 0.323 (inactive).
With `COCCOC(=O)N1C(=O)[C@@]2(c3cc(C#CC4=CCCCC4)ccc31)[C@H](C(=O)Nc1nc3ccccc3s1)[C@H]1C(=O)O[C@H](c3ccccc3)[C@H](c3ccccc3)N1[C@@H]2c1ccc(O)cc1`, the z-score in [1] was 0.427; in [2] it was 0.217; in experiment [3] it was 0.0981; in experiment [4], -1.79; in [5], -1.62; in experiment [6] it was -3.16. Moreover, the z-score in experiment [7] was -0.762 (inactive); in [8], -0.404; in experiment [9], -0.54; in experiment [10], -0.353 (inactive).
In the case of `COC(=O)c1c(CC[C@@H](CO)NC(=O)N[C@@H](C)Cn2cc(-c3ccccn3)nn2)oc(C(C)=O)c1C(=O)OC`, the z-score in [1] is -0.495; in experiment [2], 0.526; in experiment [3], -0.239; in [4], 0.226; in experiment [5], -0.858; in [6], -0.182. For the same compound, the z-score was -0.857 (inactive) in experiment [7], -0.181 in experiment [8], -0.0849 in experiment [9] and -1.38 (inactive) in [10].
For `O=C1OCCC=C[C@H]2OC34C=CCN(Cn5nnc6ccccc65)C(=O)[C@H]3N(CCCO)C(=O)[C@@H]4C12` (stereo not given in full), the z-score in experiment [1] was 0.213; in experiment [2] it was 1.03; in experiment [3] it was -1.1; in experiment [4], 0.114; in experiment [5] it was -1.04; in experiment [6], -0.746. Also, the z-score was 0.147 (inactive) in [7], 0.057 in experiment [8], 0.251 in [9] and -0.618 (inactive) in experiment [10].
`Cc1ccc(S[C@]2(C(=O)NC(C)C)CC(=O)N(Cc3cc(C(F)(F)F)cc(C(F)(F)F)c3)[C@@H]2c2ccc(CO)cc2)cc1`: the z-score in [1] is 0.15; in experiment [2] it was -0.312; in experiment [3] it was -0.286; in experiment [4] it was 0.395; in experiment [5], 0.392; in [6], -0.387. The z-score in experiment [7] is -0.5 (inactive); in experiment [8], -0.555; in [9] it was -0.129; in experiment [10] it was 0.271 (inactive).
As for `[N-]=[N+]=Nc1ccccc1C[C@]1(C(=O)N2CCOCC2)COC(c2ccc(OCCCO)cc2)=N1`, the z-score was 0.462 in [1]; 1.31 in [2]; -0.603 in experiment [3]; -1.43 in experiment [4]; -0.314 in experiment [5]; 0.943 in [6]. The z-score in experiment [7] is -0.491 (inactive); in [8] it was -0.571; in experiment [9], 0.615; in experiment [10], 1.63 (inactive).
For the compound `COCCOC(=O)N1C(=O)[C@@]2(c3cc(C#CCCO)ccc31)[C@H](C(=O)Nc1nc3ccccc3s1)[C@H]1C(=O)O[C@H](c3ccccc3)[C@H](c3ccccc3)N1[C@@H]2c1ccc(O)cc1`, the z-score in experiment [1] was -0.378; in experiment [2], 0.274; in experiment [3] it was 0.123; in [4], 0.0566; in [5], -2.06; in [6] it was 0.248. Further, the z-score in experiment [7] was 0.15 (inactive); in experiment [8], -0.314; in [9] it was -0.471; in experiment [10], 0.771 (inactive).
In the case of `O=C1C[C@]2(c3ccc([N+](=O)[O-])cc3)C(=O)N(C3CC3)c3cc(CO)ccc3[C@H]2N1CC12CC3CC(CC(C3)C1)C2`, the z-score is 0.207 in experiment [1]; 0.368 in [2]; -0.67 in experiment [3]; 0.352 in experiment [4]; -0.947 in experiment [5]; -0.148 in [6]. For the same compound, the z-score in experiment [7] was -0.837 (inactive); in [8], 0.787; in experiment [9] it was -1.1; in experiment [10], -0.452 (inactive).
`O=C1OCCC/C=C\[C@H]2OC34C=CCN(c5ccc6ccccc6c5)C(=O)[C@H]3N(CCO)C(=O)[C@@H]4C12` (stereo not given in full): the z-score in [1] is 0.451; in experiment [2], 1.91; in experiment [3], -0.569; in experiment [4], 1.3; in [5], -0.205; in experiment [6], -0.00127. Moreover, the z-score in experiment [7] is -0.622 (inactive); in experiment [8], -0.0898; in experiment [9], 1.03; in experiment [10] it was -1.48 (inactive).
For the compound `Oc1ccc2cc[n+](Cc3cc4c(cc3Br)OCO4)cc2c1`, the z-score was 1.58 in experiment [1]; -0.35 in [2]; 0.312 in experiment [3]; 0.677 in experiment [4]; -1.77 in experiment [5]; -1.12 in experiment [6]. In addition, the z-score is 0.418 (inactive) in experiment [7], -0.123 in experiment [8], 0.313 in experiment [9] and -0.585 (inactive) in [10].
On to `CC1CC/C=C\[C@H]2OC34C=CCN(c5ccc6ccccc6c5)C(=O)[C@H]3N(CCCO)C(=O)[C@@H]4C2C(=O)O1` (stereo not given in full), for which the z-score in [1] was -0.391; in [2], -0.229; in experiment [3], -0.597; in experiment [4] it was -0.144; in experiment [5], -0.143; in experiment [6] it was -0.519. The z-score in [7] is -0.856 (inactive); in experiment [8], 0.17; in [9] it was 0.707; in experiment [10], -0.525 (inactive).
`COC(=O)[C@@]1(Cc2ccc(OC)cc2)[C@H]2c3cc(C(=O)N(C)C)n(Cc4ccc(OC(F)(F)F)cc4)c3C[C@H]2CN1C(=O)c1ccccc1`: the z-score is -1.34 in [1]; -0.306 in [2]; -0.77 in experiment [3]; -3.39 in experiment [4]; -4.11 in experiment [5]; -2.18 in experiment [6]. The z-score was -0.922 (inactive) in experiment [7], -0.791 in experiment [8], -2.79 in [9] and -1.36 (inactive) in experiment [10].
`CCCC#C[Si](O[C@H](CC)c1cn([C@H](C)c2ccccc2)nn1)(C(C)C)C(C)C`: the z-score in [1] is 1.18; in [2], -0.374; in [3], 0.9; in experiment [4], -1.32; in experiment [5], -1.74; in experiment [6] it was 0.621. Further, the z-score in [7] was 0.698 (inactive); in experiment [8], -0.0539; in experiment [9] it was -0.0359; in [10] it was 0.61 (inactive).
